# Results: PubChem BioAssay (EPA / NIEHS)
# Values joined by “and” are separate entries in the source; they are usually repeats but may differ in a detail not shown here. Equal entries are not always repeated. Results filed as inconclusive are left out. Where a structure was tested more than once in an assay, its records may differ in their call. Active and inactive are the calls of the source. Rule for the calls: active = hit-call score of the fitted dose curve at least 0.9, where 1 is the maximum; inconclusive = response in the unintended direction; inactive = score below 0.9.
# Test: TOX21_p53_BLA_p3_viability: Viability Assessment in the Tox21 HCT-116 p53 Agonism Beta-lactamase Assay, Phase 3 (AID 2283593);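 note: cells exposed to compound for 16 h before reading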
# Excerpt: TOX21_p53_BLA_p3 is a cell-based, single-readout assay that uses HCT116, a human intestinal cell line, […] in a 1536-well plate.TOX21_p53_BLA_p3_viability is an assay readout measuring cellular ATP content and detected with CellTiter-Glo Luciferase-coupled ATP quantitation.TOX21_p53_BLA_p3_viability used a type of viability reporter where loss-of-signal activity can be used to understand changes in the cell viability. Furthermore, this assay endpoint can be referred to as a secondary readout, because this assay has produced multiple assay endpoints where this one serves a viability function. To generalize the intended target to other relatable targets, this assay endpoint is annotated to the cell cycle intended target family, where the subfamily is cytotoxicity.
# Thawing Method: Place 14 mL of pre-warmed thaw medium into a 15 mL of conical tub. Remove the vial of cells to be thawed from liquid nitrogen and thaw rapidly by placing at 37C in a water bath with gentle agitation for 1-2 minutes. Decontaminate the vial by wiping with 70% ethanol before opening in a biological safety cabinet. Transfer the vial contents drop-wise into 14 mL of thaw medium in a sterile 15-mL conical tub. Centrifuge cells at 900 rpm for 4 minutes and resuspend in thaw medium. Transfer contents to the T75 tissue culture flask containing Thaw Medium and place flask in a humidified 37C/5% CO2 incubator. Switch to growth medium at first passage.Propagation Method: Aspirate medium, rinse once in DPBS, add 0.25% Trypsin/EDTA and swirl to coat the cell evenly. Add an equal volume of Growth Medium to inactivate Trypsin after 2-3 minutes incubation at 37C. Centrifuge cells at 900 rpm for 4 minutes and resuspend in growth medium. Cell should be passage or fed at least twice a week.Assay Protocol: Harvest cells from culture in growth medium and resuspend in assay medium. 2.2 Dispense 4000 cells/5 uL/well into 1536-well black/clear bottom plates using a Multidrop dispenser. After the cells were incubated at 37C for 5 hours, 23 nL of compounds dissolved in DMSO were transferred to the assay plate by a PinTool resulting in a 217-fold dilution. Incubate the plates for 16 hours at 37C, 5% CO2. Add 1 uL of 6X LiveBLAzer FRET B/G (CCF4-AM) Substrate Mixture to each well using a BioRAPTR dispenser and incubate the plates at room temperature for 2 hours. Measure fluorescence intensity at 460 and 530 nm emission and 405 nm excitation by an Envision detector. Data is expressed as the ratio of 460nm/530nm emissions. Add 4 uL of Cell-titer Glo to each well using BioRAPTR and incubate the plates at room temperature for […]. For cell viability readout that measures cytotoxicity, 4 ul/well of CellTiter-Glo reagent was added into the assay plates using a Flying Reagent Dispenser. After 30 min incubation at room temperature, the luminescence intensity in the plates was measured using a ViewLux plate reader.
Compound,outcome,AC50
c1ccc2c(c1)-c1cccc3cccc-2c13,inactive,–
ClC1=C(Cl)C2(Cl)C3C(Cl)C=CC3C1(Cl)C2(Cl)Cl (stereo not given),–,46.1 µM (active) and 69.6 µM (active)
CC(C)(C)OOC(C)(C)CCC(C)(C)OOC(C)(C)C,inactive,–
CC(C)(C)C(O)(CCc1ccc(Cl)cc1)Cn1cncn1 (stereo not given),inactive,–
CN(C)[C@@H]1C(=O)C(C(N)=O)=C(O)[C@@]2(O)C(=O)C3=C(O)c4c(O)cccc4[C@@](C)(O)[C@H]3C[C@@H]12,inactive,–
CCC(C)c1ccc(O)cc1 (stereo not given),inactive,–
Nc1ccc(Oc2ccc(N)cc2)cc1,inactive,–
ClC1=C(Cl)[C@]2(Cl)[C@H]3[C@H]([C@@H]4C=C[C@H]3C4)[C@@]1(Cl)C2(Cl)Cl,inactive,46 µM (active)
N#CC(Br)(Br)C(N)=O,inactive,–
CC(C)(O)c1cnn2c(-c3ccc(F)c(-c4c(F)cccc4C#N)c3)cnc2n1,inactive,–
CCN(CC)N=O,inactive,–
Clc1ccc(C(c2ccc(Cl)cc2)C(Cl)Cl)cc1,–,79.1 µM (active) and 50.6 µM (active)
Nc1ccc([N+](=O)[O-])cc1,inactive,–
OCCCBr,inactive,–
CCCCCCCCn1sccc1=O,–,41.7 µM (active) and 72.5 µM (active)
Nc1ccc(Cl)cc1N,inactive,–
Clc1ccc(C(c2ccc(Cl)cc2)C(Cl)(Cl)Cl)cc1,inactive,77.1 µM (active) and 30.7 µM (active)
CO[C@@H]1[C@H](OC(=O)NC(=O)CCl)CC[C@]2(CO2)[C@H]1[C@@]1(C)O[C@@H]1CC=C(C)C,inactive,–
O=P(OCCCl)(OCCCl)OCCCl,inactive,–

Compound,outcome,AC50
CN(C)C(=O)Nc1ccc(Cl)cc1,inactive,–
C=CCc1ccc2c(c1)OCO2,inactive,–
COC(=O)Nc1nc2ccccc2[nH]1,inactive,–
CNC(=O)Oc1cccc2c1OC(C)(C)C2,inactive,–
Nc1cc(Cl)cc(C(=O)O)c1Cl,inactive,–
COP(=S)(OC)SCN1C(=O)c2ccccc2C1=O,inactive,–
CCC12COCN1COC2,inactive,–
[As]#[In],inactive,–
CC(O)CCO (stereo not given),inactive,–
Nc1ccc(N=Nc2ccccc2)cc1,inactive,–
Cc1ccc(N=C=O)cc1N=C=O,inactive,–
COc1cc(C=O)cc2c1[C@H](COC(N)=O)[C@]1(OC(C)=O)ON2C[C@H]2[C@@H]1N2C(C)=O,inactive,–
c1ccc(C2CO2)cc1 (stereo not given),inactive,–
O=C(Oc1ccc(Br)cc1)N1CCN2CCC1CC2,inactive,–
CN(C)c1ccccc1,inactive,–
[Cl-].[Cl-].[Hg+2],inactive,68.5 µM (active) and 26.1 µM (active)
Brc1ccc(Oc2ccccc2)cc1,inactive,–
Cc1cc(N=Nc2ccccc2C)ccc1N,inactive,–
